# About 13,000 (27%) of roughly 48,000 compounds showed an effect of 50% or more. This is one part of the list.
# System: Wolbachia pipientis
# Experiment: Anti-Wolbachia Cell-Based Screen
# Format: functional
# Design: scale not given: in the data most compounds retested in dose-response had high values
# Details: 5 µM
row,SMILES,Percent Effect
1,Cc1ccccc1OC1CCN(CC(=O)Nc2cn(C)nc2C)CC1,143.3%
2,COC[C@@H]1CCC[C@@]12CN(C(=O)N(C)C)CCO2,101.2%
3,Cc1nc(C)n(CC2CCCN(Cc3cccc(F)c3F)C2)n1 (stereo unspecified),100.4%
4,CS(=O)(=O)NCC1CCCCN1C(=O)c1cccc(C(F)(F)F)c1 (stereo unspecified),93.67%
5,O=C(NC[C@H]1O[C@H](Cc2cc(-c3ccccn3)on2)CC[C@@H]1O)C1CC1,-6.652%
6,CC(C)N1CCC(Nc2ccn(Cc3ccccn3)n2)C1=O (stereo unspecified),7.705%
7,Cn1cnc2c1C(COCc1ccccc1)N(Cc1cccnc1)CC2.O=C(O)C(F)(F)F.O=C(O)C(F)(F)F.O=C(O)C(F)(F)F (stereo unspecified),3.52%
8,CCc1cnc(N2CCN(CC(=O)Nc3c(C)n[nH]c3C)CC2)s1,-15.52%
9,Cc1cccc(Cn2nc(C3CCNCC3)n(-c3ccccc3)c2=O)c1,2.339%
10,Cc1ccc(S(=O)(=O)N2CCc3nc(C4CCNCC4)ncc3C2)cc1.Cl,-12.78%
11,c1ccc2c(c1)CC(n1ccnc1-c1cc3n(n1)CCCNC3)CO2 (stereo unspecified),3.87%
12,O=C(NC1CCc2[nH]c(=O)ccc2C1)C1CCOCC1 (stereo unspecified),-2.009%
13,O=C(O)c1ccnc(-c2ccnc(NCCc3nc4c(s3)CCC4)n2)c1,-20.67%
14,NC(=O)N1CCCC(c2nc(-c3cccnn3)no2)C1 (stereo unspecified),-17.63%
15,CC(C)[C@H]1CN(Cc2ccccn2)C[C@@H]1NC(=O)CC1CCC1,-7.125%
16,Cc1cc(F)ccc1OC1(C(=O)O)CCN(Cc2nccn2C)CC1,-12.18%
17,Cc1cc(CN(C)CCN(C)c2ccccc2)no1,9.198%
18,Cc1nn(C)cc1CNC(=O)c1cn(CCC2CCCCN2)nn1 (stereo unspecified),3.544%
19,COCC(=O)N1CC[C@]2(O)CCN(Cc3cccnc3OC)C[C@@H]2C1,17.33%
20,CC(=O)NCC(=O)N(CCN1CCOCC1)Cc1ccco1,-7.485%
21,CCc1n[nH]c(C(=O)N2CCC3(CCCN(CCOC)C3=O)C2)c1C (stereo unspecified),116.4%
22,CC(=O)N1CCC(C(=O)NCCN2CCCC(C)C2)CC1 (stereo unspecified),4.421%
23,O=C(O)C(F)(F)F.O=C(O)C(F)(F)F.O=C(c1cccnc1)N1Cc2nccn2CC(COc2cccnc2)C1 (stereo unspecified),111%
24,Cc1cnccc1N1CCN(C(=O)C2CC3(CCNCC3)CN2)CC1 (stereo unspecified),31.13%
25,CCN1CCN(c2ccc(F)cc2C(C)NCc2ccncc2)CC1 (stereo unspecified),0.6189%
26,COc1c(CNCc2cccc(Cn3cccn3)c2)c(C)nn1C,134.9%

row,SMILES,Percent Effect
1,c1cnnc(N2CCCC(NCc3nc(-c4ccsc4)no3)C2)c1 (stereo unspecified),-5.717%
2,COc1cc(F)c(NCc2nc3ccccc3n2C)cc1OC,108.7%
3,O=C(NCCNc1ncccn1)Nc1cc(C(F)(F)F)c[nH]c1=O,-3.235%
4,COc1cccc2c1N(Cc1nc3c(cnn3C)c(=O)[nH]1)CCC2,-0.8657%
5,CCOc1ccc(S(=O)(=O)Nc2cnc(OC)nc2OC)cc1,-50.06%
6,CN1CCN(Cc2noc(CCc3nc(-c4ccccc4)no3)n2)CC1,3.84%
7,Cc1nnc(C(C)Nc2cccc(COCCc3ccccc3)c2)o1 (stereo unspecified),-2.129%
8,O=C(c1cc2c(s1)CCCC2)N1CCCC1Cn1cccn1 (stereo unspecified),141.2%
9,Cc1noc2ncc(C(=O)N3CCCC3c3ccncc3)cc12 (stereo unspecified),1.131%
10,CCn1ncc2c1C(COC)CN(S(=O)(=O)C1CC1)C2 (stereo unspecified),-7.886%
11,Cc1csc(CN2CC(CO)Oc3ccccc32)n1 (stereo unspecified),-31.8%
12,c1csc(N2CCN(Cc3nnnn3C3CC3)CC2)n1,-36.32%
13,CCN1CCN(C(=O)c2cc(C(=O)OC)nn2-c2ccccc2)CC1,-11.35%
14,Cc1n[nH]c(CCC(=O)N2CCOC(Cc3ccccc3)C2)c1C (stereo unspecified),0.4396%
15,O=S(=O)(CCCS(=O)(=O)c1ccc2c(c1)OCCCO2)c1ccccc1,-9.516%
16,COCCN1CCN(Cc2nnc(-c3occc3C)o2)CC1,0.1537%
17,CC(C)n1nc(CN2CCCCC2)c2c1CN(C(=O)c1ccno1)C2.O=C(O)C(F)(F)F,85.62%
18,Cc1noc(C)c1CN1CC2(CCN(C(=O)c3ccc[nH]3)C2)CC1=O (stereo unspecified),-7.535%
19,Cc1c(CCC(=O)N2CCCC2c2ccnc(N(C)C)c2)cnn1C (stereo unspecified),100.7%
20,Cl.NC[C@H]1CC[C@H](c2c(C(N)=O)sc3ccccc32)CC1,138.4%
21,CN(Cc1ccsc1)C(=O)c1cccc(S(=O)(=O)NC(C)(C)C)c1,0.007999%
22,Cc1nn(C)c2nc(N(Cc3nccs3)C3CC3)sc12,96.11%
23,COc1ccccc1N(C)S(=O)(=O)c1cc(C(=O)O)cs1,22.41%
24,Cc1noc(C)c1CN1CCCC(CN(C(=O)OC(C)(C)C)C(C)C)C1 (stereo unspecified),-2.017%
25,Cn1c(CN2CCCC2)nnc1C1CCCN(C(=O)N2CCOCC2)C1 (stereo unspecified),-16.59%
26,CC(C)[C@H]1COC(=O)N1Cc1nncn1C(C)C,9.429%

row,SMILES,Percent Effect
1,CCc1noc(C)c1C(=O)N1CCC2(CCCN(CC(C)(C)C)C2=O)C1 (stereo unspecified),101.6%
2,CC(=O)N1[C@H](Cn2cncn2)C[C@@H]2CN(C(=O)NC3CC3)CC[C@@H]21,-0.06843%
3,COC(=O)C(CCSC)NC(=O)Cc1c(C)nn(-c2ccccc2)c1C (stereo unspecified),-1.135%
4,CC(C)CCN1CCc2nc(N3CCOCC3)nc(NC(C)C)c2C1,0.8088%
5,O=C(NCCC1CCCCO1)c1coc(COc2ccc(F)cc2)n1 (stereo unspecified),-18.68%
6,CC(C)OCc1ccc(CNC(=O)CC(F)(F)F)cc1,28.04%
7,CC(=O)N1CCC(N2CCOC[C@H]2c2nc(-c3cccnc3)c[nH]2)CC1,31.59%
8,CN(C)C(=O)N1CC2(CCNCC2)c2cc(Cl)ccc21.Cl,-23.53%
9,CCn1c(CNC(=O)Nc2nc(C)c(C)o2)nc2ccccc21,89.34%
10,CCc1csc(C2CCCN(C(=O)CCn3cc(C)cn3)C2)n1 (stereo unspecified),-1.231%
11,CCNC(=O)[C@@H]1C[C@@H](NC(=O)Cc2ccccn2)CN1CCCSC,-3.005%
12,Cc1noc([C@@H]2CCO[C@@H]3CCN(C(=O)Cc4ccsc4)C[C@@H]32)n1,6.284%
13,OCCc1cc(CC2(NCc3ccncc3)COC2)no1,9.116%
14,CNC(=O)[C@@H]1C[C@@H](N)CN1c1nc(N2CCCC2)nc(C)c1C,2.441%
15,Cc1nnc2n1CCN(C(=O)CN1C(=O)C(C)Oc3ccccc31)C2 (stereo unspecified),3.234%
16,Cc1cn[nH]c1C1CCCCN1C(=O)CCc1ccc(F)cc1 (stereo unspecified),129.4%
17,CN1CCc2c1nc1c(c2N)CCC1,94.13%
18,FC(F)(F)c1ccnc(N2CCCOCC2)c1,1.908%
19,CC(C)(C)CN1CCCC2(CCN(C(=O)c3cn[nH]c3)C2)C1 (stereo unspecified),-0.3441%
20,CN1CCN(CCO)C(=O)C12CCN(c1nccs1)CC2,3.933%
21,O=C(NC(CC(F)(F)F)c1ccc(Cl)cc1)c1nc(=O)[nH][nH]1 (stereo unspecified),-2.983%
22,O=C(NCC1CCOCC1)[C@@H]1C[C@@H]2CCN(Cc3ccco3)C[C@H]2O1.O=C(O)C(F)(F)F,-3.417%
23,CN(C)S(=O)(=O)c1ccc(-c2nc(C#N)c(NC(C)(C)C)o2)o1.Cl,93%
24,Cc1csc(CNC(=O)N(C)Cc2ccc3c(c2)OCO3)n1,-4.172%
